The record followed here is PubChem BioAssay (NCI).

Structures are written as SMILES. About 83,000 compounds went through this panel and 20% of them were active in at least one assay; those are over-represented in the sample as a whole.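 The test compound was applied at a single concentration to cells in 96-well plates for 48 hours, and percent growth was recorded.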 Unmarked numbers belong to inactive results. The source made the active and inactive calls. Rule for the calls: active = growth percent below 10; inactive = the rest.

Among the test systems are NCI-H23 lung; NCI-H226 lung; NCI-H322M lung; HOP-62 NSCLC; NCI-H460 lung; HOP-92 NSCLC; NCI-H522 lung; A549/ATCC NSCLC; COLO 205 colon; DU-145 prostate; K-562 leukemia; MALME-3M melanoma; MDA-MB-231 breast; RXF 393 renal; SF-268 CNS; SF-295 CNS; SF-539 CNS; UACC-257 melanoma; M14 melanoma; 786-0 renal.
Assay in all cases: NCI-60 one-dose screen, 48 h (100 = growth as untreated, 0 = no growth, -100 = all killed)
What all share (conditions): 10 µM unless noted

`O=C(NNC(=S)Nc1ccccc1)c1cc2ccc1CCc1ccc(cc1)CC2`: the growth in the assay with NCI-H23 lung is 74.8%; with NCI-H226 lung it was 78.9%; in the assay on NCI-H322M lung, 77.7%; in the assay on HOP-62 NSCLC it was 64.7%; in the assay on NCI-H460 lung, 36.9%; in the assay on HOP-92 NSCLC, 48.8%. Besides, the growth in the assay with NCI-H522 lung is 76%; in the assay on A549/ATCC NSCLC, 59.2%; in the assay with COLO 205 colon it was 77%; in the assay with DU-145 prostate, 77.5%; in the assay with K-562 leukemia, 43.4%; in the assay with MALME-3M melanoma, 74.8%. Besides, the growth in the assay with MDA-MB-231 breast is 77.2%; with RXF 393 renal, 83.7%; with SF-268 CNS, 76.6%; in the assay with SF-295 CNS, 49.5%; in the assay on SF-539 CNS, 82.9%; in the assay with UACC-257 melanoma, 85.8%. Also, in the assay with M14 melanoma, the growth was 56%.
On to `Cc1ccc2nc(Cl)cc(=O)n2c1`, for which the growth was 107% in the assay with NCI-H23 lung; 108% with NCI-H226 lung; 116% in the assay with NCI-H322M lung; 100% in the assay on HOP-62 NSCLC; 113% with NCI-H460 lung; 104% in the assay on HOP-92 NSCLC. Also, the growth in the assay with NCI-H522 lung is 116%; in the assay with A549/ATCC NSCLC, 113%; with 786-0 renal it was 100%; with COLO 205 colon it was 108%; in the assay on DU-145 prostate, 124%; with MALME-3M melanoma it was 135%. The growth in the assay with MDA-MB-231 breast is 111%; with RXF 393 renal, 117%; with SF-268 CNS, 114%; in the assay with SF-295 CNS, 113%; in the assay on UACC-257 melanoma, 112%; with M14 melanoma it was 104%.
For `CCO/C=N/C1=C(C#N)C(c2ccc(Cl)cc2)c2c(c3ccc(C)cc3[nH]c2=O)O1` (stereo unspecified), the growth in the assay on NCI-H23 lung was 85.4%; with NCI-H226 lung it was 78.9%; with NCI-H322M lung it was 88%; with HOP-62 NSCLC, 70.7%; in the assay on NCI-H460 lung it was 95%; in the assay with HOP-92 NSCLC, 50.7%. The growth was 74.2% in the assay on NCI-H522 lung; 90.2% in the assay on A549/ATCC NSCLC; 96.1% in the assay on COLO 205 colon; 103% in the assay with DU-145 prostate; 88.1% in the assay on K-562 leukemia; 81.8% in the assay on MALME-3M melanoma. Moreover, the growth was 59.6% in the assay with MDA-MB-231 breast; 73.9% in the assay on RXF 393 renal; 90.7% in the assay with SF-268 CNS; 89.6% in the assay on SF-295 CNS; 75.9% in the assay on SF-539 CNS; 97.2% in the assay on UACC-257 melanoma. Also, the growth in the assay on M14 melanoma is 87.1%.
Turning to `O=C(CSC1CCc2ccccc21)N/N=C/c1ccccc1O` (stereo unspecified), the growth with NCI-H23 lung is 55.5%; in the assay with NCI-H226 lung, 67.7%; with NCI-H322M lung it was 22.6%; in the assay on HOP-62 NSCLC, 47.5%; with NCI-H460 lung, 30.9%; in the assay on HOP-92 NSCLC, 77.4%. Further, the growth in the assay on NCI-H522 lung was 7.47% (active); in the assay on A549/ATCC NSCLC it was 48.2%; in the assay on 786-0 renal, 66.6%; in the assay with COLO 205 colon, 45.7%; with DU-145 prostate it was 52.8%; in the assay on MALME-3M melanoma, 53.3%. The growth is 45.2% in the assay with MDA-MB-231 breast; 75.1% with RXF 393 renal; 39.5% with SF-268 CNS; 54.7% in the assay on SF-539 CNS; 47.4% with M14 melanoma.
Consider `CCN(CC)c1ccc(C(=N)c2ccc(N(CC)CC)cc2)cc1`, for which the growth was -52.9% (active) in the assay on NCI-H23 lung; -33.5% (active) with NCI-H226 lung; 16.2% in the assay with NCI-H322M lung; -82.7% (active) with HOP-62 NSCLC; -44.5% (active) with NCI-H460 lung; -30.6% (active) in the assay on HOP-92 NSCLC. Further, the growth in the assay on NCI-H522 lung is -62.4% (active); in the assay on A549/ATCC NSCLC it was 6.12% (active); with 786-0 renal it was -55.2% (active); in the assay on COLO 205 colon, -96.6% (active); in the assay on K-562 leukemia it was -4.1% (active); in the assay with MALME-3M melanoma it was -32.6% (active). Further, the growth was -63.3% (active) in the assay with MDA-MB-231 breast; -31.5% (active) in the assay on RXF 393 renal; -54.7% (active) in the assay on SF-295 CNS; -68.7% (active) in the assay with SF-539 CNS; -39.6% (active) with UACC-257 melanoma; -93.1% (active) in the assay on M14 melanoma.
For the compound `CN(C[C@H]1Cc2c(cccc2N2CCN(Cc3ccccn3)CC2)CN1)[C@H]1CCCc2cccnc21`, the growth in the assay on NCI-H23 lung is 62.4%; in the assay on NCI-H226 lung, 56.9%; in the assay on NCI-H322M lung, 65.3%; with HOP-62 NSCLC it was 39.1%; with NCI-H460 lung, 28.1%; with NCI-H522 lung, 95.5%. The growth was 40.3% in the assay with A549/ATCC NSCLC; 68.5% in the assay on 786-0 renal; 69.6% with COLO 205 colon; 66.6% in the assay with DU-145 prostate; 9.95% (active) in the assay on K-562 leukemia; 88.3% in the assay on MALME-3M melanoma. Further, the growth in the assay on MDA-MB-231 breast is 70.2%; in the assay on RXF 393 renal, 77.9%; in the assay on SF-268 CNS, 63.8%; in the assay with SF-295 CNS it was 43.4%; with SF-539 CNS, 83%; in the assay with UACC-257 melanoma, 93.1%. Moreover, in the assay with M14 melanoma, the growth was 62.3%.
Regarding `CC(=O)OC[C@]12CC[C@H]3[C@@H](C[C@H]4O[C@]45CC=CC(=O)[C@]35C)[C@]1(O)CC[C@@]2(O)[C@@](C)(O)C1CC(C)=C(C)C(=O)O1` (stereo partly specified), the growth was -32.9% (active) with NCI-H23 lung; -28.5% (active) in the assay on NCI-H226 lung; -54.2% (active) in the assay with NCI-H322M lung; -34% (active) in the assay on HOP-62 NSCLC; -51.3% (active) in the assay with NCI-H460 lung; -54.1% (active) in the assay on NCI-H522 lung. In addition, the growth in the assay on A549/ATCC NSCLC was 6.23% (active); in the assay with 786-0 renal it was -19.6% (active); in the assay on COLO 205 colon it was -35.7% (active); with DU-145 prostate, 7.44% (active); with K-562 leukemia, 5.58% (active); in the assay with MALME-3M melanoma it was -58.4% (active). The growth was -14.7% (active) with MDA-MB-231 breast; -62.8% (active) in the assay on RXF 393 renal; -49.5% (active) in the assay with SF-268 CNS; -11.9% (active) in the assay with SF-295 CNS; -42.7% (active) with SF-539 CNS; 13.7% in the assay on UACC-257 melanoma. In addition, in the assay on M14 melanoma, the growth was 2.6% (active).
Turning to `Cc1ccc(Nc2nnc(-c3ccc(Cl)cc3)o2)c(C)c1`, the growth in the assay on NCI-H23 lung is 84.4%; with NCI-H226 lung, 99.6%; in the assay on NCI-H322M lung, 102%; in the assay on HOP-62 NSCLC, 81.8%; with NCI-H460 lung it was 97.1%; in the assay with HOP-92 NSCLC, 107%. In addition, the growth with A549/ATCC NSCLC is 79.2%; in the assay with 786-0 renal, 89.3%; with COLO 205 colon it was 81.4%; with DU-145 prostate it was 93.5%; with K-562 leukemia it was 24.8%; in the assay on MALME-3M melanoma, 62.1%. Moreover, the growth in the assay on MDA-MB-231 breast was 76.3%; with RXF 393 renal it was 93.8%; in the assay on SF-268 CNS it was 90.3%; in the assay with SF-295 CNS, 80.7%; in the assay with SF-539 CNS it was 79%; with UACC-257 melanoma it was 87.8%. Besides, the growth in the assay with M14 melanoma was 57.6%.
As for `CCCCOc1ccc(/C=C2/SC(N3CCCC3)=NC2=O)cc1`, the growth in the assay with NCI-H23 lung was 98.8%; in the assay with NCI-H226 lung, 85.5%; in the assay on NCI-H322M lung, 98.8%; in the assay with HOP-62 NSCLC it was 99.3%; with NCI-H460 lung, 99%; in the assay on HOP-92 NSCLC it was 86.8%. Moreover, the growth with A549/ATCC NSCLC is 94.7%; with COLO 205 colon it was 104%; with DU-145 prostate, 80.9%; with K-562 leukemia, 82%; in the assay with MALME-3M melanoma, 97.9%; in the assay on MDA-MB-231 breast, 95.6%. Moreover, the growth in the assay on RXF 393 renal is 90.9%; in the assay on SF-268 CNS it was 98.7%; in the assay with SF-295 CNS, 93.8%; in the assay on SF-539 CNS it was 87.9%; in the assay on UACC-257 melanoma it was 102%; in the assay on M14 melanoma it was 95.4%.
